Data published in paper PMC4336329 (PLoS ONE, 2015).
Hit rate of the full screen: of about 310,000 compounds, about 2,200 (0.71%) showed an effect of 50% or more. Effects have a minus sign here. For the sample, strong results were picked, then their nearest neighbours and some compounds at random.

Target: human ether-à-go-go-related gene (hERG) potassium channel (human, UniProt Q12809)
Assay: primary screen, population patch clamp on CHO cells stably expressing hERG; higher = less effect of the substance

Sequence of human ether-à-go-go-related gene (hERG) potassium channel (Q12809 whole entry, looked up): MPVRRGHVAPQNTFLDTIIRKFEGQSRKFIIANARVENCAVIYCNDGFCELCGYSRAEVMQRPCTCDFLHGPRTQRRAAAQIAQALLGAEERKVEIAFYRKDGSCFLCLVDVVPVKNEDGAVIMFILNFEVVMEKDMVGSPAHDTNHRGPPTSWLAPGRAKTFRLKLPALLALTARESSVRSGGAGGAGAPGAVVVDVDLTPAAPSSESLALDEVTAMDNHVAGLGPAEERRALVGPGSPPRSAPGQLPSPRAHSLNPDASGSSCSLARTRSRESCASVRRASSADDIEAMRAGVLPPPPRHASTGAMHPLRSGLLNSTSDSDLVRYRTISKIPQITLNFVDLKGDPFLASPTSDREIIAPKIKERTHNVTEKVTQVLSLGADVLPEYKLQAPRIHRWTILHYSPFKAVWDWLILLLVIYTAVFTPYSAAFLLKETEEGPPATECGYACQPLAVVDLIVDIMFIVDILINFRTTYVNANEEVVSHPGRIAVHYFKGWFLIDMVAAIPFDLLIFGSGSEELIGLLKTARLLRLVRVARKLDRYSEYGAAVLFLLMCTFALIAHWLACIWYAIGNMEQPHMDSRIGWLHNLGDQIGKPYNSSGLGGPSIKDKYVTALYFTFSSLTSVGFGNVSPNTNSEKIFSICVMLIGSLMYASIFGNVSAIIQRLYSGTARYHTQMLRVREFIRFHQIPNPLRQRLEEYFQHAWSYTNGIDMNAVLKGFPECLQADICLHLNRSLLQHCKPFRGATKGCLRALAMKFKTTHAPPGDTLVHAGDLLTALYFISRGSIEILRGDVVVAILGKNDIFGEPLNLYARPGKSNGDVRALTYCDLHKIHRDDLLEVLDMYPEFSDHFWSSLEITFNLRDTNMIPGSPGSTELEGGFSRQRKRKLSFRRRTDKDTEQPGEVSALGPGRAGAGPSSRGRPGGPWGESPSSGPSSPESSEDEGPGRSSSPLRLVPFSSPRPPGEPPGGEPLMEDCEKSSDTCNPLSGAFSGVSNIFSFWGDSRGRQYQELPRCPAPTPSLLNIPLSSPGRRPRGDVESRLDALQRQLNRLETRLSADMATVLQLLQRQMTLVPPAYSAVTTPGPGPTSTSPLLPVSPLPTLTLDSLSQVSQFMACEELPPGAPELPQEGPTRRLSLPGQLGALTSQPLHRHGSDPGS

Row | Compound | hERG current change (%, negative = inhibition) at 1uM [%]
1 | COc1cc(C(=O)N2CCN(C/C=C/c3ccccc3)CC2)cc(OC)c1C | 6.9
2 | COc1ccc(CCN(C)C2CCCN(S(=O)(=O)N(C)C)C2)cc1OC (stereo not drawn) | 8.71
3 | COc1ccc(-n2c(=O)c3c4c(sc3n3c(=S)[nH]nc23)CCC4)cc1 | 9.01
4 | COC(=O)c1[nH]c2ccc(C)cc2c1NC(=O)C(C)N1CCN(C2CCCCC2)CC1 (stereo not drawn) | -81
5 | COc1ccc(NC(=O)CSc2nc3ccccc3c(=O)n2CCCN2CCOCC2)c(OC)c1 | 1.25
6 | OCC1(Cc2ccccc2C(F)(F)F)CCN(Cc2ccccc2)CC1 | 3.01
7 | OCC1(Cc2ccccc2)CCN(C2CCN(c3ccccc3F)CC2)CC1 | -38.5
8 | CCn1c(SCC(=O)N2CCCCCC2)nc2ccccc2c1=O | 2.02
9 | CCCCNC(=O)/C(=C\c1ccc([N+](=O)[O-])o1)NC(=O)c1ccccc1 | -6.47
10 | CCCC(=NCCc1c(C)[nH]c2ccccc12)C1=C(O)CC(c2ccccc2)CC1=O (stereo not drawn) | -11.1
11 | c1ccc(-c2c(-c3ccccc3)n(Cc3ccco3)c3ncnc(NCCCn4ccnc4)c23)cc1 | -9.73
12 | COc1ccccc1CN1CCC(n2nccc2NC(=O)c2ccccc2Cl)CC1 | -47.2
13 | CCCc1cc(C(=O)N2CCCC(N3CCN(c4ccccc4C)CC3)C2)n(C)n1 (stereo not drawn) | 3.48
14 | CN(C)CCCN=Cc1c(-c2ccccc2)[nH]n(-c2nc3ccccc3s2)c1=O | -58.1
15 | O=C(Cn1nnc(-c2ccccc2-n2cnnn2)n1)c1ccccc1 | 5.12
16 | COc1ccc(CN2CCOCCOCCN(Cc3ccc(OC)cc3)CCOCCOCC2)cc1 | -84.1
17 | COc1ccc(-c2cc(C(=O)NCCc3ccc(S(N)(=O)=O)cc3)c3ccccc3n2)cc1 | 11.6
18 | CC(C)c1nc2sc3c(c2c(=O)o1)CCCC3 | 9.49
19 | Cc1ccccc1C(=O)c1cccn1CC(=O)NCCCN1CCCCC1 | 0.894
20 | CCN1CCN(CCCOc2ccccc2-c2ccccc2)CC1.O=C(O)C(=O)O | -16.6
21 | CC(CCc1ccc(O)cc1)NCc1ccc(Cl)cc1Cl (stereo not drawn) | -10.9
22 | CCC(=O)N1CCN(c2ccccc2NC(=O)Cc2ccc(Cl)cc2)CC1 | -41.5

Row | Compound | hERG current change (%, negative = inhibition) at 1uM [%]
23 | S=C(Nc1ccc2snnc2c1)N1CCN(c2ccccn2)CC1 | 10
24 | CSc1nnc2c3cc(F)ccc3n(Cc3ccccc3)c2n1 | 7.64
25 | Cc1nonc1NC(=O)CSc1nnc(-c2ccoc2C)n1-c1cccc(Cl)c1 | -58.8
26 | Cc1cc2cc3c(cc2nc1SCC(=O)N1c2ccccc2CC1C)OCO3 (stereo not drawn) | 5.76
27 | O=C(c1ccc2c(c1)OCCO2)N1CCN(c2ccc([N+](=O)[O-])cc2)CC1 | 1.16
28 | COCC(C)N1CCC(n2nccc2NC(=O)c2ccccc2Cl)CC1 (stereo not drawn) | -1.49
29 | O=[N+]([O-])c1ccc(N2CCOCC2)c2cccnc12 | -7.04
30 | CC1(C)Cc2c(cnn2-c2ccc(F)cc2)C(NC(=O)C2=NNC(=O)CC2)C1 (stereo not drawn) | -52.1
31 | COc1cccc(CN(C)CC(O)COC(c2ccccc2)c2ccccc2C)c1 (stereo not drawn) | -8.56
32 | CC(C(=O)N(C)Cc1ccccc1)N1CCN(C/C=C/c2ccccc2)CC1 (stereo not drawn) | -73.5
33 | CCNC1=C(Cl)C(=O)c2ccccc2C1=O | 14.3
34 | COc1ccc(CNS(=O)(=O)c2c(C(=O)N3CCCCCC3)c(C)n(C)c2C)cc1 | 10.5
35 | Cc1cc(Cl)ccc1Oc1ncnc2oc(-c3ccccc3)cc12 | 6.84
36 | COc1cccc(CNC(=O)CCC2CCCN(Cc3cc(Cl)ccc3O)C2)c1 (stereo not drawn) | -20
37 | CC(=O)c1cccc(NC(=O)C(NC(C)C)c2ccccc2)c1 (stereo not drawn) | 10
38 | COC(=O)c1cc2ccsc2n1Cc1ccccc1F | -2.01
39 | Cc1ccc(S(=O)(=O)NCc2ccc(C(=O)NCCCN3CCC(Cc4ccccc4)CC3)cc2)cc1 | -52.4
40 | CCOc1ccccc1NC(=O)N1CCC(C(=O)c2ccc(F)cc2)CC1 | 9.5
41 | COC(=O)C1CCN(C(=O)/C=C/c2ccccc2)CC1 | 11.1
42 | CN1CCN(c2ccc(S(=O)(=O)N3CCCCC3)cc2NC(=O)Cc2c(F)cccc2Cl)CC1 | -7.39
43 | COc1ccc(CCN2CC(C(=O)O)CC2=O)cc1OC (stereo not drawn) | 2.95
44 | CCc1nnc(N2C(=N)SCC2=O)s1 | 4.71

Row | Compound | hERG current change (%, negative = inhibition) at 1uM [%]
45 | O=C(Nc1ccon1)C1CCN(S(=O)(=O)c2cccs2)CC1 | -4.01
46 | CCCn1c(N2CCN(CC(=O)Nc3ccc4c(c3)OCCO4)CC2)nc2ccccc21.Cl | -29.2
47 | COc1ccc(CN2CCN(c3cccc(C)c3C)CC2)cc1OC | -61.1
48 | Cc1cccn2c(=O)c3cc(S(=O)(=O)c4ccc(Br)cc4)c(=N)n(C4CCCC4)c3nc12 | 14.5
49 | CC1CCN(CCOc2ccc(C(=O)c3ccccc3)cc2)CC1.O=C(O)C(=O)O | 3.49
50 | CCN(CC)CCN(Cc1cc2ccc(C)cc2[nH]c1=O)C(=O)Nc1ccc(Cl)cc1 | -78.4
51 | CCOc1ccc(CN(C)CC(=O)c2c(N)n(Cc3ccccc3)c(=O)n(CC)c2=O)cc1OC | -82.5
52 | O=C(NCc1cc(C(F)(F)F)cc(C(F)(F)F)c1)C1CC(c2cccc(F)c2)=NO1 (stereo not drawn) | 2.14
53 | CCCOc1ccc(N2CC(C(=O)NC3=NCCS3)CC2=O)cc1 (stereo not drawn) | -26
54 | Cc1ccc2c(c1)CCCN2C(=O)c1ccncc1 | 8.11
55 | Cc1ccc(C(=O)N/C(=C\c2ccc(-c3ccc(Br)cc3)o2)C(=O)NCCCN(C)C)cc1 | -84.2
56 | COc1ccccc1-c1ccc(=O)n(CC(=O)NCc2cccs2)n1 | 15.8
57 | COc1ccc2[nH]c(C(=O)NCc3ccccc3)c(C)c2c1.Cl | 10.3
58 | COc1cccc(CC2(CO)CCCN(Cc3cn(C)c4ccccc34)C2)c1 (stereo not drawn) | -54.8
59 | CCc1nc2ccc(C(=O)N3CCN(c4ccc([N+](=O)[O-])cc4)CC3)cc2nc1CC | -38.2
60 | Cc1ccc(S(=O)(=O)Nc2ccc3c(c2)nc(CCN2CCOCC2)n3C)cc1 | 6.29
61 | Cl.OC(c1cccc(Cl)c1)(c1cccc(Cl)c1)C1CN2CCC1CC2 (stereo not drawn) | -69.6
62 | O=c1c(C=NCCCn2ccnc2)c(-c2ccccc2)[nH]n1-c1nc2ccccc2s1 | -26.9
63 | CCOC(=O)C1=C(N)OC2=C(C(=O)CC(C)(C)C2)C1c1ccco1 (stereo not drawn) | -7.98
64 | COc1ccc(Nc2nc(N3CCCC3)c3ccccc3n2)cc1.Cl | -15
65 | CC(C)=CCN1CCN(Cc2cccn2-c2ccccn2)CC1CCO (stereo not drawn) | -19.9
66 | CC1(C)OC(=O)C(=CNc2ccccc2)C(=O)O1 | 2.21

Row | Compound | hERG current change (%, negative = inhibition) at 1uM [%]
67 | CCCCn1c(=N)n(CC(O)COc2ccccc2)c2ccccc21 (stereo not drawn) | -68
68 | COc1ccc(NC(=O)CSc2nnc(Cn3cnc([N+](=O)[O-])n3)n2C)cc1 | 12.5
69 | CCCCCC(O)(CCN1CCCCC1)c1ccc(OCC)cc1.Cl (stereo not drawn) | -82
70 | CC(=O)c1ccc(N2CCN(C(=O)c3nn(Cc4ccccc4)c(=O)c4ccccc34)CC2)cc1 | -72.9
71 | COc1ccc(COC(=O)C2=C(C)NC(=O)NC2c2ccc(OC)c(OC)c2)cc1 (stereo not drawn) | 12.4
72 | Cc1cccc(OC(=O)NCCOC(=O)N(O)c2ccc(Cl)cc2)c1 | 1.04
73 | O=C(Nc1ccc2c(c1)OCCO2)C1CCN(C(=O)c2ccc(F)cc2)CC1 | 5.7
74 | Cc1ccc(S(=O)(=O)Nc2cccc(/C=C/C(=O)O)c2)cc1 | 17
75 | Cc1cccc(CN2CCC(C(=O)Nc3cccc(-c4cscn4)c3)CC2)n1 | -4.56
76 | Cc1cc(Oc2ccc(-c3ccccc3)cc2)nc(N2CCOCC2)n1 | 2.61
77 | COc1cccc(NC(=O)C(Sc2nc3ccccc3c(=O)n2CC(C)C)c2ccccc2)c1 (stereo not drawn) | 6.46
78 | Br.CCCCCCCCCn1c2c(c(=N)c3c1CCC3)CCC2 | -65.5
79 | COc1cccc(CCNC(=O)c2ccc(OC)c(OC3CCN(C(C)C)CC3)c2)c1 | -2.35
80 | Cc1ccc2occ(/C=C/C(=O)O)c(=O)c2c1 | 9.03
81 | CCOC(=O)C1(CCCc2ccccc2)CCN(Cc2nccn2CC)CC1 | -45.8
82 | COc1ccc2[nH]c(=O)c(C(c3nnnn3C3CCCC3)N(C)C3CCCCC3)cc2c1 (stereo not drawn) | -3.8
83 | C=CCOc1ccccc1CN1CCC(Oc2ccc(C(=O)N3CCCCC3)cc2)CC1 | -3.91
84 | COc1cc2c(cc1OC)C(C)N(CCc1ccc(Cl)cc1)CC2.O=C(O)/C=C\C(=O)O (stereo not drawn) | -39.9
85 | CCC(C)NC(=O)Cn1nc(Cc2ccncc2)c2ccccc2c1=O (stereo not drawn) | 10.1
86 | Cc1ccc(N(CC(=O)NCC2CCCO2)C(=O)Cn2nnc(-c3cccs3)n2)cc1 (stereo not drawn) | 2.07
87 | CCOC(=O)CC1C(=O)NCCN1c1nc2c(C)cccn2c(=O)c1/C=C1\SC(=S)N(C(C)CC)C1=O (stereo not drawn) | 9.18
